Hits are enriched below; roughly 2.4% of the tested compounds scored in any of these assays.
M1 PAM: human CHRM1 positive allosteric modulation | P11229 | CHO-K1 hM1, Fluo-8 calcium fluorescence, ACh EC20; 0% = ACh EC20, 100% = maximal ACh | activation, % at 3 µM | 360,000 compounds, 0.088% hits | AID 588819; in the data active = activation above about 19%, passing the limit was not always enough
Target sequence (P11229 whole entry, looked up): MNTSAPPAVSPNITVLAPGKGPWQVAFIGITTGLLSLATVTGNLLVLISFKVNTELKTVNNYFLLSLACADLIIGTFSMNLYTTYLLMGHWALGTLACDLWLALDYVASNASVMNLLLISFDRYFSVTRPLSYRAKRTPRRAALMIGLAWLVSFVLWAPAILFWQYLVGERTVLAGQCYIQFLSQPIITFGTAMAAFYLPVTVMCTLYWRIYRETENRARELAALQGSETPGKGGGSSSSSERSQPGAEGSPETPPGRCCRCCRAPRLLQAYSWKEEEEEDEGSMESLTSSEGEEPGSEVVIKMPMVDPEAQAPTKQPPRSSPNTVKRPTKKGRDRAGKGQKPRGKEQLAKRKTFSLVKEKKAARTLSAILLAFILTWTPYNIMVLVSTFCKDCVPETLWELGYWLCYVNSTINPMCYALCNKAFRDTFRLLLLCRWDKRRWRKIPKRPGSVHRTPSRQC
CHO-K1 Ca antag: M1 antagonist counterscreen hit in parental CHO-K1 cells | ATP-induced calcium, Fluo-8 fluorescence | inhibition, % at 3 µM | 360,000 compounds, 0.6% hits | AID 602250;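 active = inhibition above a per-plate cutoff, the plate's mean sample inhibition plus 3 SD, cut at about 24% in these data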
CHRM1 antagonist: antagonists of human M1 muscarinic receptor; P11229; CHO-K1 hM1, Fluo-8 calcium fluorescence, ACh EC80 antagonist; inhibition, % at 3 µM; 360,000 compounds, 1.3% hits;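 active = percent inhibition above its own plate's cutoff, namely the mean of that plate's compound wells plus 3 SD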;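 note: peak over basal fluorescence ratio during 140 s after agonist addition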
M1 ag parental: counter-screen for M1 agonists: effect in parental CHO-K1 cells; Fluo-8 calcium fluorescence; scaled to maximal ATP response, vehicle zero; 360,000 compounds, 0.48% hits; activation, % at 3 µM; AID 602248; in the data active = activation above about 15%;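 note: untransfected CHO-K1 host cells lacking M1 receptor as counterscreen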
CHRM1 agonist: activates human CHRM1 receptor; P11229; CHO-K1 hM1, Fluo-8 calcium fluorescence, agonist mode; 0% DMSO, 100% acetylcholine EC100; activation, % at 3 µM; 360,000 compounds, 0.33% hits; AID 588814;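 active = activation above the run's mean compound activation plus 3 SD, cut at about 16% in these data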;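 note: peak over basal fluorescence ratio within a 140 s kinetic read after compound addition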
M1 PAM parental: nonselective activator or artifact in parental CHO-K1 calcium assay | activation, % at 3 µM | 360,000 compounds, 0.02% hits | ATP EC20, Fluo-8 calcium fluorescence; 0% at ATP EC20, 100% at ATP max;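 active = activation above the run cutoff, the mean activation of all test compounds plus 3 SD, cut at about 40% in these data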;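 note: peak over basal fluorescence ratio in a 140 s read after ATP addition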
Large screens that a line does not name were inactive.

Cc1c(CCOC(=O)c2ccccc2)sc[n+]1Cc1ccccc1	CHO-K1 Ca antag 26, CHRM1 antagonist 98
O=C1CCCC/C1=C/Nc1ccc2c(c1)OCO2	CHO-K1 Ca antag 28.8
COc1ccc(-n2nnnc2C(c2cc3ccccc3o2)N2CCN(C/C=C/c3ccccc3)CC2)cc1 (stereo not drawn)	CHRM1 antagonist 58
Cc1ccc(NC(=S)N2C3CCCC2CC(NC(=O)C2CC2)C3)cc1C (stereo not drawn)	none
Cc1cccc(Cc2c(C)nc3nc(SCC(=O)O)nn3c2C)c1	none
Cc1noc(/C=C/c2ccco2)c1S(=O)(=O)N1CCC(C(=O)NC(C)c2ccccc2)CC1 (stereo not drawn)	none
N=c1c2c(ncn1CCN1CCOCC1)Oc1cc(O)ccc1C2c1ccccc1 (stereo not drawn)	CHRM1 antagonist 30
CCC[C@@H](CN1CCC[C@H]1CN1C(N)=NC[C@H]1CC(C)C)N1C[C@@H]([C@H](C)CC)N(CCc2ccc(Cl)c(Cl)c2)C1=N	CHRM1 antagonist 38
CCOc1ccc(N2CC(C(=O)Nc3ccc(S(=O)(=O)N4CCCCC4)cc3)CC2=O)cc1 (stereo not drawn)	CHO-K1 Ca antag 68
Cc1cc(C)cc(N2C(=O)C3CCCN3C2=S)c1 (stereo not drawn)	M1 ag parental 17
CCN(CC)S(=O)(=O)c1cccc(NC(=O)COC(=O)c2ccc(Br)o2)c1	M1 ag parental 25.3
CCOc1ccc(OCCC(=O)OCC(=O)N(CC)c2c(N)n(Cc3ccccc3)c(=O)[nH]c2=O)cc1	none
NNC(=O)c1cc(C23CC4CC(CC(C4)C2)C3)[nH]n1	M1 ag parental 17
COCCNC(=O)c1ccc(N2CC3CC(C2)c2cccc(=O)n2C3)c(NC(=O)c2c(F)cccc2F)c1 (stereo not drawn)	none
O=C(Oc1ccccc1Cl)C1CCN(C(=O)c2ccc(F)cc2)CC1	none
O=C(COc1ccccc1Cl)N1CCN(C(=O)c2ccco2)CC1	none
OCCN(CC#CC(O)(c1ccccc1)c1ccccc1)CCO	none
Cc1ccc(C(=O)NNC(=O)c2ccco2)cc1	none
O=c1c2ccccc2c(-c2ccccc2)nn1Cc1c(Cl)cccc1Cl	none
Cc1cccc(C(=O)NCC(=O)NC2CCN(Cc3ccccc3)CC2)c1	none
Cc1ccsc1-c1nc(CN2C[C@@H](C)O[C@@H](C)C2)c(C)o1	none
N#Cc1ccc2sn(-c3ccccc3)c(=O)c2c1	none
C=C(C)[C@@H]1CC=C(CN2CCN(Cc3ccccc3)CC2)CC1	CHRM1 antagonist 37.8
O=c1c2c(nc3n1CCCCC3)-c1ccccc1CC21CCCC1	CHRM1 antagonist 31
CC(OC(=O)CSc1ccccc1)C(=O)NC1CCCCC1C (stereo not drawn)	none
CCOCCCn1c(SCC(=O)Nc2ccc(NC(C)=O)cc2)nc2ccccc2c1=O	none
Clc1cccc(Cl)c1CSc1nnc(-c2ccncc2)s1	CHRM1 antagonist 43.3, CHRM1 agonist 59.9
CCN(CC)Cc1cc(Oc2ccc(O)c(CN(CC)CC)c2)ccc1O	CHRM1 antagonist 35
CCn1cc(Cl)c(C(=O)Nc2nccs2)n1	none
O=C(COC(=O)c1ccccc1)Nc1cccc(S(=O)(=O)NC2=NCCCCC2)c1	none
C=CCOc1ccc(/C=N/NC(=O)c2c(C)nc3ccc(Cl)cn23)cc1	none
CCCCCCCCS(=O)C1CCS(=O)(=O)C1 (stereo not drawn)	none
O=C(COc1ccc(Nc2ccccc2)cc1)Nc1ccncc1	M1 ag parental 15
C=CCn1c(C)cc(C(=O)CSc2nc3ccccc3[nH]2)c1C	CHRM1 antagonist 39, M1 ag parental 18
CC(=O)Nc1ccc(S(=O)(=O)NN=CCCc2ccccc2)cc1	none
COc1ccc(-n2nc3cc(C)c(NC(C)=O)cc3n2)cc1	CHO-K1 Ca antag 30
